Reference: PubChem BioAssay AID2112 (National Center for Advancing Translational Sciences (NCATS), 2009)
The campaign covered roughly 240,000 compounds. About 15 (0.006%) were called active. Calls come from the whole dose curve; as a rule, active = well fitted inhibition curve with a large enough effect; inconclusive = small, poorly fitted or top-dose-only effect, or effect the other way, or another doubt; inactive = no such curve, though single readings can be large or run the other way. Only a sample is shown.

Biological target: Lysosomal alpha-glucosidase (Homo sapiens) (UniProt P10253)
Assay: qHTS Assay for Inhibitors and Activators of Human alpha-Glucosidase From Spleen Homogenate
Settings: 4-MU-alpha-glucoside fluorescence; series mostly up to 79.9 µM
Source text: NIH Chemical Genomics Center [NCGC] NIH Molecular Libraries Probe Production Centers Network [MLPCN] MLPCN Grant: R03 MH084841-01 Assay Submitter (PI): Wei Zheng NCGC Assay Overview: Alpha-glucosidase is responsible for the hydrolysis of terminal, non-reducing 1,4-linked alpha-D-glucose residues, which releases alpha-D-glucose. It is a lysosomal hydrolase that is required for the degradation of a small percentage (1-3%) of cellular glycogen in humans. Deficiency of this enzyme results in glycogen-storage disease type II (GSDII), also referred to as Pompe disease, an autosomal recessive disorder. Structurally normal glycogen is accumulated in the lysosomes and cytoplasm in affected patients, primarily in muscle tissues. Excessive glycogen storage within lysosomes may interrupt normal functioning of other organelles and leads to cellular injury. In turn, this leads to enlargement and dysfunction of the entire organ involved (eg: cardiomyopathy and muscle weakness). It has been reported that the improper folding and trafficking of alpha-glucosidase resulting from genetic mutations may account for a significant number of Pompe patients. […] We optimized this alpha-glucosidase assay in 1536-well plate format for identification of novel small molecule inhibitors or activators with structures other than the sugar analogs in order to develop new pharmacological chaperones. In particular, this assay is directed towards discovering compounds active in a more natural setting, tissue homogenate, that may have been missed by screens of the purified enzyme under more stringent conditions.
NCGC Assay Protocol Summary: This is a fluorogenic enzyme assay with 4-methylumbelliferyl-alpha-D-glucopyranoside as the substrate and human spleen homogenate containing alpha-glucosidase as the enzyme preparation. Upon hydrolysis of this fluorogenic substrate, the resulting product, 4-methylumbelliferone (which excites at 365 nm and emits at 440 nm) can be detected by a fluorescence plate reader. Data were normalized to the controls for basal activity (without enzyme) and 100% activity (with enzyme). The AC50 values were determined from concentration-response data modeled with the standard Hill equation. Assay buffer: 50 mM citric acid (titrated with potassium phosphate to pH 5.0), 0.01% Tween-20 (pH 5.0 is an optimal condition for this enzyme assay) 1536-well assay protocol for the alpha-glucosidase from human spleen homogenate: (1) Add 2 ul/well spleen homogenate (1 ug) (2) Add 23 nL compounds in DMSO solution. The final titration was 0.5 nM to 58 uM. (3) Add 2 ul of substrate (1 mM final) (4) Incubate at 37 C for 40 min (5) Add 2 ul stop solution (1M NaOH and 1M Glycine mixture, pH 10) (6) Detect the assay plate in a ViewLux plate reader (PerkinElmer) with Ex=365 nm and Em=440nm. Keywords: Alpha-glucosidase, Pompe Disease, pharmacological chaperone, chaperone therapy, high throughput screening, alpha-glucosidase inhibitor, MLSMR, MLSCN, NIH Roadmap, qHTS and NCGC

outcome, inactive:
O=c1cc(-c2ccc(O)cc2)oc2c([C@@H]3O[C@H](CO)[C@@H](O)[C@H](O)[C@H]3O)c(O)cc(O)c12, Cc1sc2ncnc(Sc3nc4ccccc4s3)c2c1C, COc1ccc(C(CC(=O)c2ccccc2)S(=O)(=O)c2ccccc2)cc1 (stereo unspecified), O=C1NNC(c2ccccc2)=N/C1=C\c1ccc(Cl)cc1, CC(O)[C@@H](N)C(=O)O (stereo partly specified), OCCC(O)CO (stereo unspecified), Cc1ccc(-c2cn(S(=O)(=O)c3cccc([N+](=O)[O-])c3)nc2N)cc1, ONC(=Nc1ccccc1)c1ccccc1Cl, Cc1c(Br)ccc(NC(=O)COc2ccccc2C(N)=O)c1C, O=C(NCCc1ccccc1)C1CCN(S(=O)(=O)c2ccc(Br)s2)CC1, C=CCn1c(SCC(=O)c2c(N)n(C)c(=O)n(C)c2=O)nc2sc(CC)cc2c1=O, C=CCOC(=O)C(=C)C, Cc1ccc(SCC(CC(C)C)N2CCN(CCc3ccccc3)CCC2=O)cc1 (stereo unspecified), Cc1nc(=O)c(-c2ccccc2)c(C)n1-c1ccc(Br)cc1, Cc1cc(OCCCC(=O)NCCN2C(=O)S/C(=C\c3cccnc3)C2=O)ccc1Cl, Fc1ccc(Cl)cc1-c1nc(Nc2ccncc2)c2nccnc2n1, CCOC(=O)c1sc(C)c2c1NC(C)(c1cccc3ccccc13)NC2=O (stereo unspecified), COc1ccc2c(c1)c(=O)c(C(=O)c1ccc(Cl)cc1)cn2CC(=O)Nc1ccc(F)cc1, CCOCCOC(=O)C(C)Oc1ccc(Oc2ncc(C(F)(F)F)cc2Cl)cc1 (stereo unspecified), S=c1ccc2ccccc2[nH]1, C=CCC(C(=O)c1ccccc1)[N+](C)(C)CC=C (stereo unspecified), O=c1[nH]oc(O)c1-c1ncc(C(F)(F)F)cc1Cl, Cc1cc2ccccn2c1C(=O)c1cccc(S(=O)(=O)N2CCOCC2)c1, CC(=O)NNC(=O)c1csc(Cc2c(Cl)sc3ccc(Cl)cc23)n1, CCCCc1nn(-c2ccccc2C(F)(F)F)c(=O)n1Cc1ccc(-c2ccccc2S(=O)(=O)NC(=O)c2sccc2C)cc1, COC(=O)c1sc(-c2ccc(C(C)(C)C)cc2)cc1NC(=O)/C=C/C(=O)O, CNC(=O)[C@]1(C(F)(F)F)C[C@H](CCc2ccccc2)CCCO1, C[C@@H]1O[C@@H](OC[C@H]2O[C@@H](Oc3cc(O)c4c(c3)O[C@H](c3ccc(O)c(O)c3)CC4=O)[C@H](O)[C@@H](O)[C@@H]2O)[C@H](O)[C@H](O)[C@H]1O, O=C1C[C@@H](c2ccc3ccccc3c2)N1S(=O)(=O)c1ccccc1[N+](=O)[O-], O=C(Nc1cc(C(=O)Nc2ccc(S(=O)(=O)O)cc2)cc(C(=O)Nc2ccc(S(=O)(=O)O)cc2)c1)Nc1cc(C(=O)Nc2ccc(S(=O)(=O)O)cc2)cc(C(=O)Nc2ccc(S(=O)(=O)O)cc2)c1, O=c1[nH]c(CN2CCN(S(=O)(=O)c3ccc4c(c3)OCCO4)CC2)nc2sc3c(c12)CCCC3, CC(Oc1ccc(Br)cc1Br)C(=O)NC1CCCC1 (stereo unspecified), O=C(O)C1CC=CC2CCN(C3CCCCC3)C(=O)C21 (stereo unspecified), COc1ccc(Br)cc1C1C2C=CCC(C)C2C(=O)N1Cc1ccccc1 (stereo unspecified), CCCCC/C=C\C/C=C\CCCCCCCCCC(N)=O, CCCCN(CC)C(=O)c1ccccc1Oc1ccccc1, O=C(COc1ccc(/C=N/NS(=O)(=O)c2ccccc2)cc1)NCCc1ccccc1, Oc1ccc(N2CCN(C(=S)NCc3ccccc3)CC2)cc1, COc1ccc(C[C@H](C(=O)O)N2C(=O)c3ccc(C(=O)O)cc3C2=O)cc1, CCNc1nc(NC(C)C)nc(N2CC(=O)N(CC(=O)OCC)C2=N)n1, Cc1cc2oc(C(=O)Nc3c(C)n(C)n(-c4ccccc4)c3=O)c(C)c2cc1Cl, CC1(C)Cc2nc3sc4c(SCC(=O)NC(c5ccccc5)c5ccccc5)ncnc4c3cc2CO1, FC(F)(F)c1nc(-c2ccccc2)ncc1-c1nnnn1-c1ccccc1, CCCCNc1ccc(C(=O)Nc2cccc(C)n2)cc1[N+](=O)[O-], COc1cc(NS(=O)(=O)c2ccc3ccccc3c2)c2ncccc2c1, CC/C(=N\NC(=O)c1ccccc1Cl)c1ccc(Br)s1, Cc1noc(C)c1-c1ccc2ncnc(NC(C)c3ccco3)c2c1 (stereo unspecified), CN(C)CCc1c[nH]c2ccc(Cn3cncn3)cc12, CC1CCC(C(C)C)C(=O)/C1=C\c1ccc(NC(=O)CCC(=O)O)cc1 (stereo unspecified), O=c1[nH]c2cccnc2n(CCNc2ncc(C(F)(F)F)cc2Cl)c1=O, NC1CCN(O)C1=O (stereo unspecified), CN1CCN2c3ccccc3Cc3ccccc3[C@@H]2C1, C=C1CCN(C(CC(C)C)C(=O)N2CCOCC2)S(=O)(=O)c2ccccc21 (stereo unspecified), CCN(CC)/[N+]([O-])=N/Oc1cc(O/[N+]([O-])=N/N2CCCC2CO)c([N+](=O)[O-])cc1[N+](=O)[O-] (stereo unspecified), Cc1cccc([C@H]2[C@@H]3C=CC[C@@H](C)[C@@H]3C(=O)N2Cc2ccccc2)c1, CCOC(=O)C1=C(C)c2ccccc2OC1C(=O)OCC (stereo unspecified), O=C(O)CCn1c(O)c(C=C2N=c3ccccc3=N2)sc1=S, COc1cc(OC)c2c(c1C(CCN1CCCCC1)c1ccc(N(C)C)cc1)OC(=O)CC2c1ccc(N(C)C)cc1 (stereo unspecified), O=C1CN(Cc2ccccc2)S(=O)(=O)c2ccccc21, Cc1cc(=O)oc2cc(NC(=O)C3CC(=O)N(Cc4ccccc4)C3)ccc12 (stereo unspecified), Cc1c(CN2CCC(CO)(CCOc3ccccc3)CC2)[nH]c2ccc(Cl)cc12, CC(C)=CCN1CCC2(CCc3ccccc32)CC1, CC(CNc1ccc([N+](=O)[O-])cc1)NC(=O)c1ccccc1Br (stereo unspecified), CC1CCN(S(=O)(=O)c2ccc3ncn(CC(=O)N(C)C4CCCCC4)c(=O)c3c2)CC1, OC(COCC1COc2ccccc2O1)CN1CCN(c2ccc(F)cc2)CC1 (stereo unspecified), C=C(C)C(=O)c1ccc(F)cc1, CC[C@H](C)[C@H](NC(=O)[C@@H](N)CCC(=O)O)C(=O)N[C@@H](CC(C)C)C(=O)N[C@@H](CC(=O)O)C(=O)N[C@H](C(=O)N1CCC[C@H]1C(=O)N[C@@H](CO)C(=O)N[C@H](C(=O)O)[C@@H](C)O)C(C)C, H-EHIPA-OH, O=C(NCCCCc1ccccc1)C1CC(c2ccc([N+](=O)[O-])cc2)=NO1 (stereo unspecified), COc1ccccc1-c1nnc(NC(=O)c2ccc3ncsc3c2)o1, CN1CCN(c2cc3c(cc2F)c(=O)c(C(=O)O)cn3CCF)CC1, CCOC(OCC)OCC, Oc1ccc(-c2c(-c3ccccc3)nn3c(C(F)(F)F)cc(C(F)(F)F)nc23)cc1, O=C(NCCCNc1ccc([N+](=O)[O-])cc1Cl)c1ccccc1F, COCCCNC(=S)N1CCCC(c2nc3cc(C)c(C)cc3[nH]2)C1 (stereo unspecified), Brc1ccc2ncnc(NCc3cccnc3)c2c1, CCCC1=Nc2cc(C(=O)NCc3ccco3)ccc2Sc2ccccc21, CCOC(=O)c1c(C)n(C)c2ccc(OC)c(NS(=O)(=O)CC)c12, C/C=C(\C)C(=O)NCCN1C2=NC[C@H](Cc3ccc(O)cc3)N2C[C@@H]1Cc1ccc(OC)cc1, COc1ccc(C2=Nn3c(nnc3-c3ccccc3O)SC2)cc1, Cn1ccc(=NC=C(C#N)C#N)c2ccccc21, COc1ccc(C2=NN(C(=O)c3cccnc3)C(c3ccccc3)C2)cc1 (stereo unspecified), Cc1cc(N(C)C)nc(Cl)n1, O=C(CSc1cccc[n+]1[O-])c1ccc(-c2ccccc2)cc1, COc1cccc(CC2(CO)CCN(Cc3cnc(-c4cccc(C)c4)nc3)CC2)c1, O=C(Nc1ccccc1F)c1ccccc1-c1ccc(C(F)(F)F)cc1, O=[N+]([O-])c1ccccc1SNc1ccccn1, N#Cc1cccc(CS(=O)(=O)c2nnnn2-c2cc(C(F)(F)F)cc(C(F)(F)F)c2)c1, FC(F)(F)c1cccc(-c2cc3ccccc3nc2N2CCCC2)c1, O=C(Nc1ccc(Cl)cc1)/C(=C1\CCCN1)[N+](=O)[O-], Cc1noc(C)c1-c1ccc2ncnc(NCc3ccc4[nH]ccc4c3)c2c1, COc1ccc(Cl)cc1NC(=O)COC(=O)C(CC(C)C)N1C(=O)C2CC=CCC2C1=O (stereo unspecified), O=C(CCl)Nc1cccc(CP(=O)(c2ccccc2)c2ccccc2)c1, Cc1ccc(CNC(=O)C2(C(F)(F)F)C/C(=C\Cc3ccccc3)CCCO2)o1 (stereo unspecified), CCCN1CCC(=O)N(C(CSc2ccc(C)cc2)Cc2ccccc2)CC1 (stereo unspecified), COC(=O)Cn1cc(/C=C/[N+](=O)[O-])c2ccccc21, O=C(NCc1ccccn1)[C@]1(C(F)(F)F)C[C@H](CCc2ccccc2)CCCO1, CC(C)[C@@H]1NC(=O)[C@H](Cc2ccccc2)NC(=O)[C@@H](CC(=O)O)NC(=O)CNC(=O)[C@H](CCCNC(=N)N)NC1=O, COC(=O)[C@@]1(Cc2ccc(OC)cc2)[C@H]2c3cc(C(=O)N4CCCC4)n(Cc4ccc(OC(F)(F)F)cc4)c3C[C@H]2CN1C(=O)c1ccccc1, COc1ccc(C2/C=C\CN(Cc3ccco3)C(C)C(=O)N2Cc2ccc(F)cc2)cc1 (stereo unspecified), COc1cc2c(cc1OC)C(/C=C/c1ccco1)=NCC2
